# Where “and” joins values, the source holds several entries; their conditions need not be identical. Identical values can stand only once. The campaign covered roughly 110,000 compounds. About 230 (0.21%) showed an effect of 50% or more. The sample as a whole holds a higher share of strong results than the screen did.
# Molecular target: DPAP1 (Plasmodium falciparum, UniProt Q8IIJ9)
# Test: primary screen, percent inhibition; read by cleavage of a fluorogenic dipeptide substrate; higher = more effect of the substance
# Parameters: species or system P. falciparum D10 trophozoite lysates; single well
# Description: HTS was performed in black 384-well plates. The first and last two columns of each plate contained our negative (DMSO) and positive (10 μM JCP410) controls, and the 20 central columns the test compounds at 10 μM. Compounds were first diluted 50-fold into assay buffer (50 mM sodium acetate, 5 mM MgCl2, 10 mM β-mercaptoethanol, and 0.1% CHAPS, pH 5.5) from a 10 mM DMSO stock plates. One microliter of this 200 μM intermediate stock plate was dispensed into the assay plate. […] After 30 min, the reaction was quenched with 20 μL of 0.5 M acetic acid, and the fluorescent intensity measured at 523 nm (λex = 492 nm) using an Analyst HT multimode plate reader (Molecular Devices).
# 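Note: 30 min substrate incubation versus DMSO and 10 µM JCP410 controls.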
# Sequence of DPAP1 (Q8IIJ9 whole entry, looked up): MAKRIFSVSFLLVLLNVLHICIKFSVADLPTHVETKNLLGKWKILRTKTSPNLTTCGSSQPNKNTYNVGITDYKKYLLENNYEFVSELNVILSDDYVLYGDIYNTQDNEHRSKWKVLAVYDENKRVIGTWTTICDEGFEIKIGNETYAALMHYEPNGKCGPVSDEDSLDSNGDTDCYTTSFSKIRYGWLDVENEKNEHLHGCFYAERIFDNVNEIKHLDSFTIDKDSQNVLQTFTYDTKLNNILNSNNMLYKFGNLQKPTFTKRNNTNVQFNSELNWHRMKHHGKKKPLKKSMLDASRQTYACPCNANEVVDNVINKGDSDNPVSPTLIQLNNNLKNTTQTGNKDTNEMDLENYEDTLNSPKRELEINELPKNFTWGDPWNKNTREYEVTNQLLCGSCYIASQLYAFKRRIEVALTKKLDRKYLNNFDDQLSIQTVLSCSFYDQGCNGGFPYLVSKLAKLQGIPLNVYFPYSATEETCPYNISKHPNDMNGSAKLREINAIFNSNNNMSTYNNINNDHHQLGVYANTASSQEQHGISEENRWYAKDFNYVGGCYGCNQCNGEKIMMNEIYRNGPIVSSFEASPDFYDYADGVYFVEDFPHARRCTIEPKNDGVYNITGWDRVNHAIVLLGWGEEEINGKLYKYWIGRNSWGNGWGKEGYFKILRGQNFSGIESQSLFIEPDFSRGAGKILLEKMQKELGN
row,Structure (SMILES),% Inhibition @ 10 uM
1,O=C1/C(=C/c2ccc3nccnc3c2)CCC1C1CCCC1 (stereo not drawn),66.2%
2,CNC(=S)N(CCc1c(C)[nH]c2ccc(Cl)cc12)Cc1ccccn1,-4.14%
3,CCOc1ccc2c3c(c(=O)oc2c1)CCC3,-3.38%
4,O=c1c2c3c(sc2[nH]c(=S)n1-c1ccccc1)CC1(CCCCC1)CC3,0.774%
5,CC(C)C[C@H](NC(=O)c1cc2cc(OCCN3CCOCC3)ccc2o1)C(=O)NC1COCC1=O (stereo partly drawn),-8.26%
6,COc1ccc(C(=O)NCc2nnc(SCC(=O)NC3CCCCC3)o2)cc1,76.6%
7,CC(C)CC(NC(=O)N1CCC(N2CCCCC2)CC1)C(=O)NCC#N (stereo not drawn),-0.972%
8,Cc1ccc2c(c1)-c1onc(C(=O)NCCC(C)C)c1CO2,1.14%
9,COc1cc(CN2CCN(c3ccccc3C)CC2)cc(OC)c1,1.9%
10,Cc1ccc2nc3c(O)n(C)cnc-3c2c1,5.06%
11,Cn1cc(CC(=O)NCc2ccccn2)c2ccccc21,87.4%
12,Cc1ccc(Oc2cc(-n3nc(C)c(C(N)=O)c3N)ncn2)cc1,-0.795%
13,OC1CCCN(Cc2ccc(OC(F)(F)F)cc2)C1 (stereo not drawn),1.62%
14,CCCN(CCC)CCNC(=O)c1cn(C)c(=O)c2cc(OC)c(OC)cc12,-2.49%
15,CC(NC(=O)c1ccc(Br)cc1)C1COc2ccccc2O1 (stereo not drawn),3.24%
16,Cc1ccc(-c2nn3c(CC#N)nnc3c3ccccc23)cc1,6.38%
17,Cc1cc(C)nc(SC(=O)c2ccc(Cl)cc2Cl)n1,-5.13%
18,CN(Cc1cnn(-c2ccccc2)c1)S(=O)(=O)c1ccc(-c2cc(C(F)(F)F)no2)s1,1.05%
19,CN(Cc1ccco1)C(CNS(=O)(=O)c1ccccc1)c1ccccc1 (stereo not drawn),-0.671%
20,N#Cc1c(C(F)(F)F)cc(-c2cccs2)nc1SCc1nc(N)nc(N2CCOCC2)n1,64.2%
21,COCc1cc(C)nc(S)c1C#N,43.7% and 44.2%
22,C/C(CCC1CC(C)OC1=O)=N\NC(N)=S (stereo not drawn),-1.6%
23,CC1CCN(C(=O)Cn2cnc3c(nnn3Cc3ccccc3F)c2=O)CC1,24%
24,Cc1ccccc1CSCC(=O)NC1CCCC1,2.15%
25,CCc1cc2c(=O)n(-c3ccc(Cl)cc3)c(=S)[nH]c2s1,21.1%
26,COc1cc(C2CC(=O)N3CN(Cc4ccccc4)CSC3=C2C#N)cc(Br)c1O (stereo not drawn),57%
27,CCC1CCC(NCc2ccncc2)CC1 (stereo not drawn),-3.42%

row,Structure (SMILES),% Inhibition @ 10 uM
1,COc1ccc(CN2CCN(Cc3cccc(F)c3)CC2)c(OC)c1OC,5.99%
2,CCC(C(=O)NCc1ccc(OC(C)C)cc1)n1nc(C)c2sc3ccccc3c2c1=O (stereo not drawn),2.8%
3,CN(Cc1ccccc1)C(=O)c1noc2c1COc1ccccc1-2,7.85%
4,Cc1oc2c(C)c3oc(=O)c(CC(=O)N4CCOCC4)c(C)c3cc2c1-c1ccccc1,2.54%
5,Cc1ccnc(NC(=O)c2ccc(-c3ccccc3)s2)c1,4.4%
6,C=CCSc1nc(N)c(C#N)c(CC)c1C#N,65.5%
7,Cc1ccc(-c2cc(C(=O)N3CCN(C(=O)c4ccco4)CC3)[nH]n2)c(C)c1,2.62%
8,CCOc1ccc(C(=O)CCN(C)CC(=O)O)cc1,89.9%
9,CC(C)(C)c1ccc(C(=O)NCc2cccc3ccccc23)cc1,-3.48%
10,CCCC(=O)NCCc1nc2ccccc2n1CC(C)C,0.121%
11,COc1ccc(C(=O)CCNC(C)C(=O)O)cc1 (stereo not drawn),5.85%
12,CCN(C(=O)c1ccco1)c1nc(-c2ccccc2)cs1,72.9%
13,Cn1c(=O)c2c(nc(CN3CCc4ccccc4C3)n2CCc2ccccc2)n(C)c1=O,2%
14,CCOc1ccc(C(=O)CCNCCC(=O)O)cc1,44.5%
15,CCOC(=O)N1CCC(NS(=O)(=O)c2c(C)nc3scc(C)n3c2=O)CC1,-8.17%
16,CC(C)CCNc1c(-c2cccc(Cl)c2)[nH]c2c(C#N)cnn12,-4.71%
17,CCCOc1ccc(C(=O)CCNC(Cc2c[nH]c3ccccc23)C(=O)O)cc1 (stereo not drawn),81.9%
18,COc1ccc(S(=O)(=O)N2CCSC2c2ccc(C)cc2)cc1 (stereo not drawn),-3.45%
19,Cc1nc(S)c(C#N)c(C)c1C(=O)Nc1ccccc1,2.01%
20,CC1(C)OCCN1C(=O)C(=O)c1c[nH]c2ccccc12,-2.68%
21,COc1cc(C(=O)NCc2nnc(SCC(=O)NC3CCCCC3)o2)cc(OC)c1OC,1.64%
22,CCc1ccc(CNC(=O)NCc2noc3ccc(C)cc23)cc1,2.19%
23,CCCCc1nc(N)c(C#N)c(-c2ccccc2)c1CCC,97.8%
24,COc1cc(C2C(C#N)=C(N)SC(N)=C2C#N)ccc1O,28.3%
25,Cc1ccc(CNC(=O)c2noc3c2COc2ccccc2-3)cc1,72.8%
26,O=C1c2ccccc2C(=O)N1CNc1ccc(Cl)c(Cl)c1,-1.17%
27,N#Cc1c(-c2ccccc2)cc(C(F)F)nc1S,76.3%

row,Structure (SMILES),% Inhibition @ 10 uM
1,CCOc1ccc(C2c3c(-c4ccccc4O)n[nH]c3C(=O)N2Cc2ccco2)cc1OC (stereo not drawn),0.366%
2,CCc1c(C#N)c(S)nc2c1CCC2,88.7%
3,Cc1ccc(NC(=O)CN2C(=O)S/C(=C\c3ccccc3C)C2=O)cc1,-5.4%
4,COc1ccc2c(COc3ccc4c(=O)c(-c5ccccc5)coc4c3)cc(=O)oc2c1,-2.91%
5,Cc1ccc(S(=O)(=O)N2CCCC2)cc1S(=O)(=O)N1CCCC1,1.52%
6,CCc1ccc(C2CC(=O)N3CN(Cc4ccco4)CSC3=C2C#N)cc1 (stereo not drawn),33.6%
7,CCc1nc(S)c(C#N)c(C(F)(F)F)c1C,74.2%
8,O=S(=O)(NC1CCc2ccccc21)c1ccc(-n2cnnn2)cc1 (stereo not drawn),-1.07%
9,CC1=CC2=NC(=O)/C(=C\c3ccc(-c4ccccc4Cl)o3)C(=N)N2O1,-1.65%
10,N#Cc1c(C(F)(F)F)cc(-c2ccccc2)nc1SCc1nc(N)nc(N2CCOCC2)n1,5.18%
11,CN(C)CCN(Cc1ccccc1)c1ncnc2onc(-c3ccc(F)cc3)c12,-2.52%
12,COc1ccc(-c2noc(CCC(=O)NCc3cc(OC)ccc3OC)n2)cc1,0.675%
13,COc1cc(OC)cc(C(=O)Nc2ccc3c(c2)oc2ccccc23)c1,-4.91%
14,C=CCOc1ccc(C2c3c(oc4ccccc4c3=O)C(=O)N2c2nc(C)c(C(=O)OC)s2)cc1 (stereo not drawn),3.12%
15,CCCCCCCc1c(C#N)c(N)nc(S)c1C#N,71.3%
16,CCc1nn(-c2cc(Oc3ccc(C)cc3)ncn2)c(N)c1C(N)=O,60.5%
17,O=C(c1ccccn1)c1conc1C(=O)c1ccc(Br)cc1,3.72%
18,OC(Cn1ccnc1)(c1ccc(F)cc1)c1ccccn1 (stereo not drawn),2.62%
19,COc1ccc(C(=O)CCN(C)CC(=O)O)cc1,55.8%
20,N#Cc1c(C(F)(F)F)cc(-c2cccs2)nc1SCC(=O)N1CCCCC1,87%
21,CC(=O)c1sc2nc(-c3cccs3)cc(-c3cccs3)c2c1N,7.74%
22,COc1ccc(C(=O)CCNCCC(=O)O)cc1,30.1%
23,O=C1NC(=O)/C(=C\c2ccc(-c3ccc(Cl)cc3)o2)S1,6.08%
24,CCCOc1ccc(C2C3=C(O)CC(C)(C)CC3=NC(C)=C2C(=O)Nc2ccccc2OC)cc1 (stereo not drawn),-0.864%
25,CCOc1cc(CN2CCN(Cc3ccccc3)CC2)ccc1O,3.9%
26,C=C(C)Cn1c(C(C)NC(=O)CCC)nc2ccccc21 (stereo not drawn),1.41%
27,Cn1nc(C(=O)NCc2ccc3c(c2)OCO3)c2c1-c1ccccc1SC2,86.5%

row,Structure (SMILES),% Inhibition @ 10 uM
1,COc1ccc(CCNC(=O)CN2C(=O)c3ccccc3C2=O)cc1,1.33%
2,O=C(NCc1ccco1)c1ccc(CN2CC(=O)N3CCCCC3C2=O)cc1 (stereo not drawn),3.7%
3,Cc1cc(C)c2c3c1C1C=CCC1CN3C(C(=O)O)C1CC=CC21 (stereo not drawn),3.65%
4,Cc1ccc(S(=O)(=O)NC(CC(=O)O)c2cccs2)cc1 (stereo not drawn),3.64%
5,CCCCOc1ccc(C2=NC(=O)/C(=C/c3cccc(OC)c3OC)O2)cc1,2.1%
6,CCOc1cccc(-n2cc(-c3ccccc3)nc2S)c1,42.6%
7,CCOc1ccc(/C=C2/C=C(c3ccc(C)cc3)OC2=O)cc1OC,1.84%
8,Cc1sc2[nH]c(=S)n(-c3ccc(Cl)cc3)c(=O)c2c1C,51.2%
9,CCOc1ccc(C2CC(=O)N3CN(Cc4cccnc4)CSC3=C2C#N)cc1 (stereo not drawn),56%
10,COc1ccccc1-n1cc(-c2ccccc2)nc1S,58.6%
11,CCC1(C)Cc2c(sc3nc(SCC(=O)c4ccccc4)nc(N)c23)CO1 (stereo not drawn),0.992%
12,O=C(Nc1ccc(Br)cn1)c1cc2n(n1)C(C(F)(F)F)CC(c1ccccc1)N2 (stereo not drawn),50.4%
13,CCOC(=O)C1=C(O)/C(=C\c2cc(C)n(-c3ccccc3C(=O)OC)c2C)N=C1C,3.47%
14,N=C(NOC(=O)C12CC3CC(CC(C3)C1)C2)c1ccc(Cl)cc1,-0.597%
15,CC(C)CNCC(=O)Nc1sc2c(c1C(=O)Nc1ccc(Br)cc1)CCC2,-6.07%
16,CCCCSCCCNC(=O)C1CCC(CNS(=O)(=O)c2ccc(C)cc2)CC1 (stereo not drawn),5.47%
17,CCCCNC(=O)C(CC)n1nc(C)c2sc3ccccc3c2c1=O (stereo not drawn),-2.61%
18,CC(=O)ONc1ccc(NC=C2C(=O)N(C)C(=O)N(C)C2=O)cc1,8.6%
19,N#Cc1c(-c2ccc3c(c2)OCO3)cc(-c2ccccc2)nc1S,11.7%
20,NC(=O)c1c(NC(=O)COc2ccccc2)sc2c1CCCCC2,1.88%
21,O=C(/C=C/c1ccco1)c1ccc(C(=O)/C=C/c2ccco2)cc1,-0.268%
22,CC(C)C(NS(=O)(=O)c1cccs1)C(=O)NCc1ccccc1Cl (stereo not drawn),-4.07%
23,O=C(Nc1nc(-c2ccc(Br)cc2)cs1)c1ccco1,-2.99%
24,N#CC1=C2SCN(C3CCCC3)CN2C(=O)CC1c1cccs1 (stereo not drawn),48.2%
